Data on eight molecules can be found in PubChem BioAssay (Tox21).

The target in assay [1] is Estrogen receptor beta (Homo sapiens) (UniProt Q92731). In words: qHTS assay to identify small molecule agonists of the estrogen receptor beta (ER-beta) signaling pathway (AID 1259377; active = well fitted activation curve with a large enough effect in the signal ratio in the repeat runs, not every such curve was filed as active; the % refers to the signal ratio; also: % is scaled to controls: 0 for no effect and ±100 for the full control effect). The procedure, abridged:
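Measured by fluorescence intensity from a B/G FRET beta-lactamase substrate (2 h, room temperature) in ER-beta-UAS-bla HEK293T cells treated with DMSO-dissolved compounds for 16 hr at 37C and 5% CO2.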
In general terms: Quantitative high-throughput screening tests each substance at several concentrations.

Assay [2] shares this target. In words: qHTS assay to identify small molecule antagonists of the estrogen receptor beta (ER-beta) signaling pathway (AID 1259378; active = well fitted inhibition curve with a large enough effect in the signal ratio in the repeat runs, not every such curve was filed as active; the % refers to the signal ratio; also: % is scaled to controls: 0 for no effect and ±100 for the full control effect). The procedure, abridged: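 ER-beta-UAS-bla HEK293T cells in 2% charcoal-stripped FBS medium treated with compound plus 1nM final 17-beta-estradiol for 16 hr at 37C. Beta-lactamase reporter read by FRET substrate fluorescence after 2 hours at room temperature.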

A short description of assay [3]: qHTS assay to identify small molecule agonists of the androgen receptor (AR) signaling pathway in the presence of an antagonist - cell viability counter screen (AID 1259379). Also: nearly all actives have a fitted effect of over 25% in size. Also: potency is read from the fitted curve at half-maximal effect. The procedure, abridged:
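A CellTiter-Fluor read-out measured viability of MDA-kb2 reporter cells (MMTV promoter with AR and GR response elements). Treatment: nilutamide 3.0uM final with compounds at 15 concentrations, 16 hr, 37C, 0% CO2.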

The nature of assay [4]: qHTS assay to identify small molecule agonists of the estrogen receptor beta (ER-beta) signaling pathway - cell viability counter screen (AID 1259380). Also: nearly all actives have a fitted effect of over 30% in size. Also: potency is read from the fitted curve at half-maximal effect. The procedure, abridged: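 Cells used were ER-beta-UAS-bla HEK293T in medium with 2% charcoal-stripped FBS. They were treated for 16 hr at 37C. Viability came from CellTiter-Glo luminescence.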
The nature of assay [5]: qHTS assay to identify small molecule antagonists of the estrogen receptor beta (ER-beta) signaling pathway - cell viability counter screen (AID 1259382). Also: nearly all actives have a fitted effect of over 55% in size. Also: potency is read from the fitted curve at half-maximal effect. The procedure, abridged:
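Agonist-stimulated (1nM E2) ER-beta-UAS-bla HEK293T cells are incubated with library compounds for 16 hr at 37C. Cell viability is then assessed in the reporter-assay wells by adding CellTiter-Glo and reading luminescence after 30 min.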

A short description of assay [6]: qHTS assay to identify small molecule agonists or antagonists of the thyroid stimulating hormone receptor (TSHR) signaling pathway - wild type cell line counter screen (AID 1259384; calls by dose curve; also: % is scaled to controls: 0 for no effect and ±100 for the full control effect). The procedure, abridged: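 Wild-type Hek293 cells, 800/well, 18 h at 37C, then compound with Ro20-1724 for 30 min RT. cAMP by HTRF (cAMP-d2/anti-cAMP cryptate), 1 h RT, fluorescence read. 15 concentrations, triplicates.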

Assay [7] has as its target Thyrotropin receptor (Homo sapiens) (UniProt P16473). In words: qHTS assay to identify small molecule antagonists of the thyroid stimulating hormone receptor (TSHR) signaling pathway (AID 1259385; calls by dose curve; also: % is scaled to controls: 0 for no effect and ±100 for the full control effect; nearly all actives have a fitted effect of over 20% in size). In short, it runs like this:
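TSHR-HEK293 cells (800/well) plated 18 h, then compounds with Ro20-1724 and TSH at 1.5 ng/mL final, 30 min at room temperature. cAMP quantified by HTRF (cAMP-d2/anti-cAMP-cryptate, 1 h); 15 concentrations in triplicate.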

The nature of assay [8]: qHTS assay to identify small molecule agonists of the estrogen receptor alpha (ER-alpha) signaling pathway in the presence of an antagonist - cell viability counter screen (AID 1259386).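 Also: cells exposed to compounds for 22 h at 37 °C before the viability read; nearly all actives have a fitted effect of over 30% in size.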 Also: potency is read from the fitted curve at half-maximal effect. The procedure, abridged: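 ICI-182,780 at 10.0nM final accompanies the compound titration (15 concentrations, 22hr, 37C) on VM7Luc4E2 cells. The CellTiter-Fluor fluorescence readout runs in the same wells as the luciferase assay.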

Assay [9] has as its target Progesterone receptor (Homo sapiens) (UniProt P06401). In words: qHTS assay to identify small molecule antagonists of the progesterone receptor (PR) signaling pathway (AID 1346795; active = well fitted inhibition curve with a large enough effect in the signal ratio in the repeat runs, not every such curve was filed as active; the % refers to the signal ratio; also: potency is read from the fitted curve at half-maximal effect). The procedure, abridged:
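After 6 hr plating at 37C in 2% stripped-serum medium, PR-UAS-bla HEK293T cells got compounds, then 1 nM R5020. Sixteen hours later, LiveBLAzer substrate was applied for 2 hr at room temperature and fluorescence was recorded.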

Assay [10] can be described thus: qHTS assay to identify small molecule antagonists of the progesterone receptor (PR) signaling pathway - cell viability counter screen (AID 1346798). Also: series mostly up to about 92 µM; % is scaled to controls: 0 for no effect and ±100 for the full control effect; nearly all actives have a fitted effect of over 50% in size. In short, it runs like this: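 Viability was determined by ATP-based luminescence (CellTiter-Glo) in PR-UAS-bla HEK293T cells cultured in 2% charcoal-stripped serum and incubated 16 hr with compounds under R5020 stimulation.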

Assay [11] in a line: qHTS assay to identify small molecule agonists of the progesterone receptor (PR) signaling pathway - cell viability counter screen (AID 1346799; calls by dose curve; also: % is scaled to controls: 0 for no effect and ±100 for the full control effect; nearly all actives have a fitted effect of over 45% in size). In short, it runs like this: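 Viability was scored by ATP luminescence (CellTiter-Glo, 30 min, room temperature) in the same wells used for the reporter readout, after 16 hr compound exposure of PR-UAS-bla HEK293T cells.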
Assay [12] is described as follows: qHTS assay to identify small molecule antagonists of the TGF-beta/Smad signaling pathway - cell viability counter screen (AID 1346824). Also: % is scaled to controls: 0 for no effect and ±100 for the full control effect; nearly all actives have a fitted effect of over 50% in size. The procedure, abridged:
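SBE-bla HEK 293T cells, incubated overnight, then compound plus 0.25 ng/mL TGF-beta1 (stock added) for 5 hr at 37 C. Viability was read in the same wells by CellTiter-Glo luminescence after 30 min at room temperature.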

Assay [13] is described as follows: qHTS assay to identify small molecule agonists of the TGF-beta/Smad signaling pathway - cell viability counter screen (AID 1346829). Also: top concentration of the series differs between compounds; % is scaled to controls: 0 for no effect and ±100 for the full control effect; nearly all actives have a fitted effect of over 45% in size. The procedure, abridged:
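After overnight seating at 37 C and 5% CO2, reporter cells got compounds for 5 hr and FRET substrate for 2 hr; cell viability then came from CellTiter-Glo luminescence.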

Assay [14] in a line: qHTS assay to identify small molecule agonists of the TGF-beta/Smad signaling pathway (AID 1346859; active = well fitted activation curve with a large enough effect in the signal ratio in the repeat runs, not every such curve was filed as active; the % refers to the signal ratio; also: series mostly up to about 77 µM; % is scaled to controls: 0 for no effect and ±100 for the full control effect). The procedure, abridged: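 Dual-wavelength fluorescence (460/530 nm emission) quantified beta-lactamase expression under the Smad binding element in HEK 293T cells following 5 hr compound treatment at 37 C.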
Assay [15] addresses Thyrotropin-releasing hormone receptor (Homo sapiens) (UniProt P34981). Put plainly: qHTS assay to identify small molecule antagonists of the thyrotropin-releasing hormone receptor (TRHR) signaling pathway (AID 1346877; active = well fitted inhibition curve with a large enough effect in the repeat runs, not every such curve was filed as active). In short, it runs like this:
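Screening used HEK293 cells engineered with TRHR, with a brief 5 min room-temperature compound exposure preceding addition of TRH to 1 nM. The read-out was kinetic calcium-dye fluorescence, concentration-response from 15 doses in triplicate.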

The target is the same in assay [16]. In words: qHTS assay to identify small molecule agonists of the thyrotropin-releasing hormone receptor (TRHR) signaling pathway (AID 1346891; calls by dose curve). The procedure, abridged: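 Kinetic fluorescence (3 min, 1 s intervals) reported intracellular calcium after compound transfer onto TRHR-Hek293 cells pre-loaded with dye for 2 h at 37 °C.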
The target in assay [17] is Estrogen receptor (Homo sapiens) (UniProt P03372). Put plainly: qHTS assay to identify small molecule agonists of the estrogen receptor alpha (ER-alpha) signaling pathway in the presence of an antagonist (AID 1259383; calls by dose curve; also: top concentration of the series differs between compounds; % is scaled to controls: 0 for no effect and ±100 for the full control effect; nearly all actives have a fitted effect of over 15% in size). In short, it runs like this:
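Using VM7Luc4E2 cells seeded 24hr before treatment, antagonist ICI-182,780 (10.0nM final) was added, followed by compounds at 15 concentrations. Plates incubated 22hr; ONE-Glo luminescence quantified reporter activity.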

The target in assay [18] is Progesterone receptor (Homo sapiens) (UniProt P06401). Put plainly: qHTS assay to identify small molecule agonists of the progesterone receptor (PR) signaling pathway (AID 1346784; calls by dose curve; also: % is scaled to controls: 0 for no effect and ±100 for the full control effect; nearly all actives have a fitted effect of over 30% in size). The procedure, abridged: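 The screen uses PR-UAS-bla HEK 293T cells in charcoal-stripped serum (2%). Compounds are applied for 16 hr at 37C after a 6 hr pre-incubation, and reporter activity is detected with a FRET beta-lactamase substrate after 2 hr at room temperature.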

Assay [19] is described as follows: qHTS assay to identify small molecule antagonists of the sonic hedgehog signaling (Shh) pathway (AID 1259369; calls by dose curve; also: potency is read from the fitted curve at half-maximal effect; nearly all actives have a fitted effect of over 45% in size). In short, it runs like this: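 Conditioned medium drives Shh signalling in 3T3Gli1-Luc cells; compounds in DMSO co-applied, 24hr at 37 C, then luciferase luminescence.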
Assay [20] deals with Androgen receptor (Homo sapiens) (UniProt P10275). Put plainly: qHTS assay to identify small molecule agonists of the androgen receptor (AR) signaling pathway in the presence of an antagonist (AID 1259381; calls by dose curve; also: % is scaled to controls: 0 for no effect and ±100 for the full control effect; nearly all actives have a fitted effect of over 15% in size). In short, it runs like this: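 Using human MDA-kb2 cells with an MMTV promoter–luciferase construct (AR and GR response elements), agonist activity is scored under 3.0uM nilutamide (final) co-treatment; 16hr incubation, 37C, luminescence readout via ONE-Glo.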

SMILES strings stand for the structures. A number with no mark means an inactive call. Inconclusive results are not listed. Activity calls are given as the source filed them. Unless noted, calls follow the shape of the dose curve; as a rule, active = well fitted curve in the direction sought with a large enough effect in the repeat runs; inconclusive = weak or mixed curves; inactive = no such curve, though single readings can be large; an effect the other way counts as inactive or inconclusive.

Estrogen receptor (Homo sapiens), sequence (P03372 whole entry, looked up): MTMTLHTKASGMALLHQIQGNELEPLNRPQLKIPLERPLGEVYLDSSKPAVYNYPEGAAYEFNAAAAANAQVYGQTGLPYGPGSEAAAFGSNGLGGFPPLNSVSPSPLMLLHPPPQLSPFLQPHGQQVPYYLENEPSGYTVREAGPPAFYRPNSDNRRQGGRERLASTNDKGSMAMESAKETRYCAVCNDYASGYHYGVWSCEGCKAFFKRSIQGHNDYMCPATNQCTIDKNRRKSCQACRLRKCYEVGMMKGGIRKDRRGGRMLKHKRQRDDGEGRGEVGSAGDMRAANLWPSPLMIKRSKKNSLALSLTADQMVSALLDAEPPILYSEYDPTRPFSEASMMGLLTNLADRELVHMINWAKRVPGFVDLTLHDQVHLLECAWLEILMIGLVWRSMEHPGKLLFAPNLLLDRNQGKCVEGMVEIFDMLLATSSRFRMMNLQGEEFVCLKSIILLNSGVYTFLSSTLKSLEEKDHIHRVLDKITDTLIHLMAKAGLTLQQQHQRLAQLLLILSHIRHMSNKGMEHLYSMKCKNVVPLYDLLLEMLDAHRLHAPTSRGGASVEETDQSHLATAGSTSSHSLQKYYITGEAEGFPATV
Estrogen receptor beta (Homo sapiens), sequence (Q92731 whole entry, looked up): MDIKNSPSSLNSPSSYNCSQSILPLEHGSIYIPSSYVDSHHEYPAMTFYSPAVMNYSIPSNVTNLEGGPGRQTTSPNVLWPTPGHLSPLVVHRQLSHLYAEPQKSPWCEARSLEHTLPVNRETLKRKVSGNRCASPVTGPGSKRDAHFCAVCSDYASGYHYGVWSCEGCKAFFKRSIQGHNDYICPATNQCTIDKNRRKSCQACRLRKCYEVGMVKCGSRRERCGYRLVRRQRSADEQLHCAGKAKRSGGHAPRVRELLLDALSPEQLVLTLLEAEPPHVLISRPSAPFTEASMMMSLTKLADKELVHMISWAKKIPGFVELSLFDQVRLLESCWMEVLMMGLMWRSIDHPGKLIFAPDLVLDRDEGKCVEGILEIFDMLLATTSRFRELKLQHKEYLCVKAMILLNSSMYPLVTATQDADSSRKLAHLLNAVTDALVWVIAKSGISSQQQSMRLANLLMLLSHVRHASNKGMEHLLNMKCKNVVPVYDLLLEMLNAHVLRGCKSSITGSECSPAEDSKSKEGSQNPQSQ
Thyrotropin receptor (Homo sapiens), sequence (P16473 whole entry, looked up): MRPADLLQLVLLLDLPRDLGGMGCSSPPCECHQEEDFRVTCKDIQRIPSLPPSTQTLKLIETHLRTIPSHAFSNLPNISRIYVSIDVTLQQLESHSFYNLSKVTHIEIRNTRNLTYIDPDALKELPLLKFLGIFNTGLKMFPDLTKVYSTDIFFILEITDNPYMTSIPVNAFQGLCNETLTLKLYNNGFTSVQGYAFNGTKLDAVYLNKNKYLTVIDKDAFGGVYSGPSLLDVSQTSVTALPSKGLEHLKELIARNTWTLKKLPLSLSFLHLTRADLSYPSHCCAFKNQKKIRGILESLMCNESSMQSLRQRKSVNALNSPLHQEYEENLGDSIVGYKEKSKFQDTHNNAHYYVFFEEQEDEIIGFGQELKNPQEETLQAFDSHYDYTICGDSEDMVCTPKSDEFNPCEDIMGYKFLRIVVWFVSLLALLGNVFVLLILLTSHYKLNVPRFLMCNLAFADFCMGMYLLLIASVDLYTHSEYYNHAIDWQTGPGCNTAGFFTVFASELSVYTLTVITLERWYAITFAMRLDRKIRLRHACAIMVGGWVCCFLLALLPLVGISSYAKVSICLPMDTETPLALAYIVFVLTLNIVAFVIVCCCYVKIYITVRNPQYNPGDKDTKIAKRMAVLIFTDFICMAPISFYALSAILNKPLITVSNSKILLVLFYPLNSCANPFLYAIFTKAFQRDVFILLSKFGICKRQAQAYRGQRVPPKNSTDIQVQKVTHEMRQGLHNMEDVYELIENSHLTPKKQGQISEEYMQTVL
Thyrotropin-releasing hormone receptor (Homo sapiens), sequence (P34981 whole entry, looked up): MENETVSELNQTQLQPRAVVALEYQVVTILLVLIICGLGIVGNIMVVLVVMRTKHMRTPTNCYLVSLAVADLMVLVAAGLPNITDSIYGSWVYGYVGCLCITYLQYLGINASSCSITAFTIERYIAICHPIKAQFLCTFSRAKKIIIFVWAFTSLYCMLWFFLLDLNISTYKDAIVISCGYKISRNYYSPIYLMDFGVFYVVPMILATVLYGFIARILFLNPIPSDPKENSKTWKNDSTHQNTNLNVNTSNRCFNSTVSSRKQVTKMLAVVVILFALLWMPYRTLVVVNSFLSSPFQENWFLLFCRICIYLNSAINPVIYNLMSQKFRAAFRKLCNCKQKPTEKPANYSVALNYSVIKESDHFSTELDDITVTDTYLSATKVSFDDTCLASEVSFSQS
Progesterone receptor (Homo sapiens), sequence (P06401 whole entry, looked up): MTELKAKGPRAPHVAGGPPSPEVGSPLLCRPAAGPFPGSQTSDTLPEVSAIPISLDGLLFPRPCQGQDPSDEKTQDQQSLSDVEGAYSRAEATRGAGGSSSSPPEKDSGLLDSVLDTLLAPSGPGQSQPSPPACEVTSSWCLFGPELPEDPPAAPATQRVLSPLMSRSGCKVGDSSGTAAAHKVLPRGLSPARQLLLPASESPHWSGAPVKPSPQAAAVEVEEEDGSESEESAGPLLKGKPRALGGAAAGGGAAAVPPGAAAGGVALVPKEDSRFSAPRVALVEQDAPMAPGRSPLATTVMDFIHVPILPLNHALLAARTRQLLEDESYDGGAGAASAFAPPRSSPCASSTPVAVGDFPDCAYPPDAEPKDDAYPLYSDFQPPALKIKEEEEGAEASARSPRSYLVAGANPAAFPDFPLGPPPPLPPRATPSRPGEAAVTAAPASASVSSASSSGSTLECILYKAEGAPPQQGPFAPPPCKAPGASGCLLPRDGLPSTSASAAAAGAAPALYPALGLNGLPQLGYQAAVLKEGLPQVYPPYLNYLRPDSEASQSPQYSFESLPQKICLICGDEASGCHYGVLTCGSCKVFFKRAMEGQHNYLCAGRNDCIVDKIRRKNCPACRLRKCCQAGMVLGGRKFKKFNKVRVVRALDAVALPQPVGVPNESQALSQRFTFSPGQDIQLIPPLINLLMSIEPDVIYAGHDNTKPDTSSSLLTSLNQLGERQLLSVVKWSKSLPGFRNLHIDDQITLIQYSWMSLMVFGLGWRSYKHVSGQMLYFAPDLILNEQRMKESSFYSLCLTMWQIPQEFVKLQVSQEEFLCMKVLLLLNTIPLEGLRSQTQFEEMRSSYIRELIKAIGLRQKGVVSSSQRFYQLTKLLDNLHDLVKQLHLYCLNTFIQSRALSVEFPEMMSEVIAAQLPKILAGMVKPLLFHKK
Androgen receptor (Homo sapiens), sequence (P10275 whole entry, looked up): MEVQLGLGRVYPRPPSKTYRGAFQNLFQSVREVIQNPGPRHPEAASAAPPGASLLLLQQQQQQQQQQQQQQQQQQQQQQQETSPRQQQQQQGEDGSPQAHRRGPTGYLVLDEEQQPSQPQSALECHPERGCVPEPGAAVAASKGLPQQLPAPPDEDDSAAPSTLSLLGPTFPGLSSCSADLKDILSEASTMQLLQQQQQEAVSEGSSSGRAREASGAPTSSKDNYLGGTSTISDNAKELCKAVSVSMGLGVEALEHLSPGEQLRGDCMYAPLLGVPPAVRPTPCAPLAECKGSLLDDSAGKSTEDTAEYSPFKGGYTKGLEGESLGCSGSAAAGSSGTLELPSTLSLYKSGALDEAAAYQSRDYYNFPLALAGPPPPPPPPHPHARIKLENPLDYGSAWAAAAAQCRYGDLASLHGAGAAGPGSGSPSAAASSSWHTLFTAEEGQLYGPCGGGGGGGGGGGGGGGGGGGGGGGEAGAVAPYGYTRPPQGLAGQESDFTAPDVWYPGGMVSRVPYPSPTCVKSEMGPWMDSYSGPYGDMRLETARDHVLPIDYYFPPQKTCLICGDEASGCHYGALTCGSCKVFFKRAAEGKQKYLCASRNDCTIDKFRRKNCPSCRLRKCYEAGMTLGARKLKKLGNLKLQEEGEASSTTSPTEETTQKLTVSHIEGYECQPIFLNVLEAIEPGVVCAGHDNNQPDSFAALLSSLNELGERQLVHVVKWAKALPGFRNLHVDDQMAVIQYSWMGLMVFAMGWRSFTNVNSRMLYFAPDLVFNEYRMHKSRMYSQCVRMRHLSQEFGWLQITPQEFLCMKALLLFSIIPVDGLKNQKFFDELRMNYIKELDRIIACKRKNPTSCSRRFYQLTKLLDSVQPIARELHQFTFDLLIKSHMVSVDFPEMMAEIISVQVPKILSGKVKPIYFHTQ

With `Cc1ccc(N=Nc2c(O)c(C(=O)O)cc3ccccc23)c(S(=O)(=O)O)c1`, the Potency result in assay [1], in assay [2], in [4], in assay [5], in [6] and in assay [7] was “inactive” throughout. The Potency entry in assay [9], in [10], in assay [11], in assay [12], in assay [14] and in [16] was “inactive” each time. Moreover, the Potency in assay [3] and in [8] was 23.6 µM (active) in each case. Moreover, the outcome in assay [13] and in assay [15] was inactive.
Regarding `OC[C@H]1O[C@@H](OCCc2ccc(O)cc2)[C@H](O)[C@@H](O)[C@@H]1O`, the Potency result in assay [1], in [2], in [3], in assay [4], in assay [5] and in assay [17] was “inactive” each time. In addition, the Potency entry in assay [8], in assay [18], in assay [9], in assay [10], in assay [11] and in assay [12] was “inactive” in each case. Also, the Potency result in assay [14] and in [16] was “inactive” in each case. The molecule was called inactive in [13] and in [15].
For `CCCCCCCCCOS(=O)(=O)O`, the Potency entry in assay [1], in [2], in [3], in assay [4], in assay [5] and in [17] was “inactive” in each case. The Potency entry in assay [7], in [8], in assay [18], in assay [9], in assay [11] and in [12] was “inactive” throughout. Also, in assay [16], the Potency entry was “inactive”. The molecule was called inactive in assay [13] and in assay [15].
On to `O=C1[C@H]2CCCC[C@H]2C(=O)N1CCCCN1CCN(c2nsc3ccccc23)CC1`, for which the Potency in [19] is 23.7 µM (active); in [8] it was 29.8 µM (active). The Potency result in assay [17], in [7], in [18], in assay [9] and in [10] was “inactive” in each case. For the same molecule, the call in [13] and in assay [15] was inactive.
Consider `O=[N+]([O-])c1ccc2[nH]ncc2c1`, for which the Potency result in assay [1], in assay [3], in assay [4], in assay [5], in assay [17] and in [6] was “inactive” each time. For the same molecule, the Potency entry in [7], in assay [8], in assay [18], in [10], in assay [11] and in assay [14] was “inactive” throughout. For the same molecule, in [16], the Potency entry was “inactive”. The call in [13] and in assay [15] was inactive.
For `CCCOC(C(=O)OC1CCN(C)CC1)(c1ccccc1)c1ccccc1`, the values for the Potency in [19] and in assay [4] were 21.1 µM (active) and 26.6 µM (active), respectively. Also, the Potency result in [17], in assay [6], in assay [7], in assay [8], in [18] and in assay [9] was “inactive” throughout. The Potency result in assay [12] and in assay [14] was “inactive” each time. In addition, the molecule was called inactive in [13].
With `Cc1[nH]c(C)c(Cl)c(=O)c1Cl`, the values for the activation in assay [1], in assay [18] and in assay [16] were 0.451% [at 19 µM], 2.04% [at 19 µM] and -1.18% [at 11.8 µM], respectively. Moreover, the activity, negative = inhibition was 9.97% [at 19 µM] in assay [2] and 2.83% [at 10.5 µM] in [15]. The activity change, negative = cytotoxicity is 0.0878% [at 19 µM] in assay [3]; 2.64% [at 19 µM] in assay [4]; 0.273% [at 19 µM] in assay [5]; -1.35% [at 19 µM] in [8]; 10.6% [at 18.9 µM] in assay [10]; 5.96% [at 19 µM] in assay [11]. Also, the activity change, negative = cytotoxicity in [13] was 5.04% [at 15.8 µM]. Besides, the Potency entry in assay [17] is “inactive”. In addition, the cAMP activity change in [6] was 6.03% [at 18.9 µM, stronger effect = higher value]. Further, the activity change, negative = inhibition in assay [7] is 4.84% [at 19 µM]; in assay [9], 4.44% [at 18.9 µM]. For the same molecule, the viability change, negative = cytotoxic in assay [12] was 5.33% [at 15.8 µM].
`CN1CCC(=C2c3ccccc3Sc3ccccc32)CC1`: the Potency result in assay [3], in [20], in assay [17], in [8], in assay [18] and in assay [11] was “inactive” each time. The Potency result in assay [12] and in [14] was “inactive” each time. The Potency in assay [4] is 23.7 µM (active); in assay [5], 21.1 µM (active); in [9], 23.7 µM (active). Besides, the outcome in assay [13] and in assay [15] was inactive.
